Data from PubChem BioAssay (NCI).
This is part of a sample that, as a whole, favours compounds with a hit. Of some 83,000 tested, about 20% had one in any assay.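 Percent growth is the endpoint: 0 to 100 indicates growth inhibition (40 means 60% inhibition), 0 means no net growth, and negative values indicate cell death.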 Unmarked numbers belong to inactive results. Calls of active or inactive are those of the source. The calls were made as follows: active = growth percent below 10; inactive = the rest.

Legend:
Test in all cases: NCI-60 one-dose screen, 48 h (100 = growth as untreated, 0 = no growth, -100 = all killed)
Details in all cases: 10 µM unless noted
T-47D breast = tested on: T-47D breast
MDA-MB-435 melanoma = tested on: MDA-MB-435 melanoma
SW-620 colon = tested on: SW-620 colon
MCF7 breast = tested on: MCF7 breast
HCT-116 colon = tested on: HCT-116 colon
HCC-2998 colon = tested on: HCC-2998 colon
KM12 colon = tested on: KM12 colon

Compound | growth (T-47D breast) | growth (MDA-MB-435 melanoma) | growth (SW-620 colon) | growth (MCF7 breast) | growth (HCT-116 colon) | growth (HCC-2998 colon) | growth (KM12 colon)
Cn1cc(C(=O)c2nc(-c3cn(C)c4ccc(F)cc34)no2)c2cc(F)ccc21 | 91.2% | 111% | 90.6% | 47.3% | 98.1% | 84.6% | 95.2%
c1cc(-c2nnc(SSc3ncnc4nc[nH]c34)o2)ccn1 | 42.3% | 16% | 34.6% | 23% | 16.6% | 10.3% | 45.8%
COC1=C(C)C(=O)c2c(c(CCCl)c3n2CCC3OC(C)=O)C1=O (stereo not given) | 60.6% | -58% (active) | 3.87% (active) | -39.9% (active) | -19.7% (active) | -48.1% (active) | -18.6% (active)
Fc1cc(-c2nnc3sc(-c4ccc(Cl)cc4Cl)nn23)c(Cl)cc1Cl | 68.4% | 94.3% | 81.7% | 83.7% | 45.9% | 93% | 96%
COc1cccc(-c2nn(-c3ccccc3)cc2-c2ccnc(N3CCOCC3)c2)c1 | 51.7% | 98.9% | 105% | 87% | 79.8% | 93.8% | 86.1%
C/C(=C\C(=O)c1ccc(Cl)cc1)c1ccc(Cl)cc1 | 85.8% | 102% | 99.3% | 19.4% | 101% | 82.2% | 26.2%
CNCCCC12CCC(c3ccccc31)c1ccccc12 | 89% | 78.9% | 98.2% | 87.3% | 69.1% | 50.5% | 94.1%
COc1ccc(-c2cc(-c3cc(OC)c(OC)c(OC)c3)nc(N3CCOCC3)c2C#N)cc1 | 46.7% | 74.5% | 67.3% | 74.4% | 72.1% | 35% | 71.9%
CCOC(=O)c1cn2ncnc(Oc3ccc(NC(=O)NCCN(C)C)c(Cl)c3)c2c1C | 45.8% | 46.1% | 31.5% | 61.6% | 36.4% | 80.2% | 93.3%
Cc1cccc2c(=O)c3c(sc12)c(NCc1ccccc1)nc1ccccc13 | 48.4% | 109% | 95.5% | 27.2% | 77% | 90.3% | 84.5%
